Epigenetic reg: derepresses silenced GFP reporter in murine cells; Potency, µM (series often up to 53.9 µM), hits mostly activators; murine LDR cells, GFP reporter derepression, 30 h; 280,000 compounds, 0.2% hits; further: nearly all actives have a fitted effect of over 60% in size
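Murine LDR cells bearing a silenced CMV-driven GFP reporter were exposed to compound for 30 h at 37 C. After PBS washes, GFP-positive cells (20-120 um objects) counted by laser-scanning microplate cytometry.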
LDHA inh: blocks human lactate dehydrogenase A | AID 1347041 | activity change, % (values are at about 110 or 230 µM) | purified LDHA, NADH/diaphorase-resazurin fluorescence; active compounds read low | P00338 | 480,000 compounds, 0.15% hits; in the data active means activity change below about -30%; inconclusive means mostly about -25% to -30%
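LDH5 2 nM; NADH 0.06 mM, pyruvate 0.2 mM; 200 mM Tris pH 7.4, EDTA, Tween-20; 5 min RT. Detection: diaphorase 0.133 mg/mL + resazurin 37 µM, fluorescence ex540/em590 at 0 and 20 min; normalized to enzyme-free and DMSO wells.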
Anesthetic bind: candidate novel general anesthetic via apoferritin binding. P02791. apoferritin/1-aminoanthracene competitive binding, fluorescence. Potency, µM (titrated, usually from 77.5 µM), usual class: inhibitors. 350,000 compounds, 0.074% hits; further: nearly all actives have a fitted effect of over 20% in size
Target sequence (P02791 2-175 limits assumed): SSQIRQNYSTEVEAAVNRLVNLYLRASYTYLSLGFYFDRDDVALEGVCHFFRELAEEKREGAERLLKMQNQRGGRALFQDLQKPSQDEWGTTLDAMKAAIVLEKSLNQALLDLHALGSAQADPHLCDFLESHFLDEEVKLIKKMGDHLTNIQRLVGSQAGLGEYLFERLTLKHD
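Read-out: endpoint 1-AMA fluorescence, excitation 380 nm and emission 535 nm, after compounds sit 10 min at room temperature with 10 uM horse-spleen apoferritin in 50% saturated 1-AMA/PBS. Values come from four-parameter Hill fits.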
Vif-A3G inh: inhibitors of Vif-APOBEC3G interaction; Q9HC16; HeLa A3G-eYFP + Vif (tagged APOBEC3G with the HIV-1 protein that degrades it), YFP fluorescence, overnight; Potency, µM (titrated, usually from 46.1 µM), most hits filed as inhibitors; 410,000 compounds, 0.076% hits; further: nearly all actives have a fitted effect of over 60% in size
Target sequence (Q9HC16 whole entry, looked up): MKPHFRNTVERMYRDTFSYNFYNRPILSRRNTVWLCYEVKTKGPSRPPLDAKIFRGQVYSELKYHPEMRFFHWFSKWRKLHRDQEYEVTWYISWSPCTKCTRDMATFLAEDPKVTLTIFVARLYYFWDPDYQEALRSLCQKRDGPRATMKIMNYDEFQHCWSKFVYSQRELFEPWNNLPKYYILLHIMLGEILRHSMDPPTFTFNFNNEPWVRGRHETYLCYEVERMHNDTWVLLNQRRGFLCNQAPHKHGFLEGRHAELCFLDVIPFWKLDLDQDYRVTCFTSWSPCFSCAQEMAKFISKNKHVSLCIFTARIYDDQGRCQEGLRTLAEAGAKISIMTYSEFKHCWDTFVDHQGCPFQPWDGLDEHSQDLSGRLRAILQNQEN
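Read-out is eYFP fluorescence (Ex 488/Em 500-530) from Vif-expressing HeLa A3G-eYFP cells; more signal means A3G escaped Vif-mediated degradation. Cells plated overnight, compound pinned in, incubated overnight at 37 deg C.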
Vif-A3F inh: inhibitors of Vif-A3F interaction. HeLa A3F-eYFP + Vif (tagged APOBEC3F with the HIV-1 protein that degrades it), YFP fluorescence increase. 390,000 compounds, 0.2% hits. AID 602313. Potency, µM (doses to about 46.1 µM); further: nearly all actives have a fitted effect of over 65% in size
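HeLa cells stably expressing A3F-eYFP plus Vif, plated and incubated overnight at 37 deg C, then exposed to compounds overnight at 37 deg C. Blocked degradation read as raised yellow fluorescence (Ex 488/Em 500-530).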
Each line names hits and unclear results; the compound was inactive in the other large screens. Shown are actives, neighbours in structure and some others; about 0.49% of the full set was active somewhere. Unless noted, the call rests on the fitted dose curve; in most records, active means well fitted curve in the direction sought with a large enough effect; inconclusive means small, poorly fitted or top-dose-only effect, or another doubt; inactive means no such curve, though single readings can be large; an effect the other way counts as inactive or inconclusive.

O=C(COC(=O)c1ccc(S(=O)(=O)NCc2ccco2)cc1)NC1CCCCCC1	Anesthetic bind 35.5µM
CCc1nc2sc3c(N4CCCCC4)ncnc3c2c2c1CCCC2	none
CCCCc1c(CCC)c(=N)c2ccccc2n1C	LDHA inh -37
O=C(CSc1ncc(C(F)(F)F)cc1Cl)N1CCNC1=O	none (no result: Epigenetic reg, Anesthetic bind)
COC(=O)c1ccc(NC(=O)CNCc2ccncc2)cc1	LDHA inh -30.3
CCOc1ccc(OCCC(=O)OCC(=O)NC(C)c2ccccc2)cc1 (configuration not stated)	none (no result: Epigenetic reg, Anesthetic bind)
N#C/C(=C/c1ccc(N2CCCCC2)o1)c1cccc(F)c1	Epigenetic reg 6.31µM, Anesthetic bind inconclusive, Vif-A3G inh inconclusive, Vif-A3F inh 10µM
CC(C)c1nnc(NC(=O)c2nc(S(=O)(=O)Cc3ccccc3F)ncc2Cl)s1	Vif-A3G inh inconclusive (no result: Epigenetic reg)
COc1ccccc1CNS(=O)(=O)c1ccc2[nH]c3c(c2c1)CCCCC3	none
CC(NS(=O)(=O)c1cccc(C(=O)O)c1)C12CC3CC(CC(C3)C1)C2 (configuration not stated)	none (no result: Epigenetic reg, Anesthetic bind)
Cc1cc(-c2ccccc2)nc(N/N=C/c2ccccc2F)n1	Vif-A3F inh 22.4µM (no result: Epigenetic reg)
C[n+]1cnc(-c2ccccc2)cc1-c1ccccc1	LDHA inh -48.5
CCC1CCCCN1C(=O)CSc1nc2c([nH]c3ccccc32)c(=O)n1-c1ccc(OC)cc1 (configuration not stated)	none
O=C(CN1C(=O)c2cccc3cccc1c23)Nc1ccc(S(=O)(=O)N2CCOCC2)cc1	none
CCC(C)Sc1ccc(-c2nc3cc(C)ccn3c2NC2CCCCC2)cc1 (configuration not stated)	Vif-A3G inh inconclusive, Vif-A3F inh 11µM (no result: Epigenetic reg, Anesthetic bind)
CC[n+]1ccccc1/C=C/c1ccc(N(C)C)cc1	Epigenetic reg 15.8µM, Vif-A3G inh inconclusive, Vif-A3F inh 22.4µM
CN(C)c1ccc(/C=C/c2cc[n+]([O-])cc2)cc1	none (no result: LDHA inh, Vif-A3G inh, Vif-A3F inh)
CCN1/C(=C/c2ccc3cc(C)cc(C)c3[n+]2CC)Sc2cc(C)ccc21	Epigenetic reg 15.8µM, Vif-A3G inh inconclusive
CCN1/C(=C\c2ccc3cc(C)ccc3[n+]2CC)Sc2cc(C)c(C)cc21	Epigenetic reg 3.16µM, Vif-A3F inh inconclusive
CCn1cc(C(=O)N2CCN(c3cc(Cl)ccc3C)CC2)c(=O)c2cc(S(=O)(=O)N3CCOCC3)ccc21	Anesthetic bind inconclusive
O=C(CSc1ncnc2nc[nH]c12)Nc1cc(Cl)ccc1Cl	LDHA inh -37.8 (no result: Epigenetic reg, Anesthetic bind, Vif-A3G inh, Vif-A3F inh)
O=C(CCCN1C(=O)c2ccccc2C1=O)Nc1ccc2c(c1)OCCO2	none
CC(C)OC(=O)c1cc(C(=O)c2cc(F)ccc2O)coc1=N	Vif-A3G inh inconclusive, Vif-A3F inh 11.2µM
CC(C)(C)C(=O)NC(=S)NNC(=O)C(c1ccccc1)c1ccccc1	none
COc1ccc(CCNC(=O)CNC(=O)Cn2cnc3sc(C)c(C)c3c2=O)cc1OC	none
Cc1ccc(-c2nc(C(F)(F)F)cc(=O)[nH]2)cc1	none
CC1CCCC(C)N1C(=O)COC(=O)C1CCN(S(=O)(=O)c2c(Cl)cccc2Cl)CC1 (configuration not stated)	none (no result: Epigenetic reg, Anesthetic bind)
C[C@@H](CN(C)C)CN1c2ccccc2Sc2ccccc21	none (no result: LDHA inh, Vif-A3G inh, Vif-A3F inh)
O=C(Nc1ccc(Cl)c(Cl)c1)c1ccc(Cn2c(=O)[nH]c3ccsc3c2=O)cc1	LDHA inh -32.2, Vif-A3F inh inconclusive
Cc1cccc(C(=O)NCc2nnc3c4ccccc4c(-c4ccccc4)nn23)c1	none
COc1cc(/C=C2\SC(=S)N(Nc3ccccc3)C2=O)ccc1O	Vif-A3G inh inconclusive, Vif-A3F inh inconclusive
CCOC(=O)n1c(=O)n(Cc2cccc(F)c2)c2ccccc21	none
CCN1CCN(Cc2ccc(NC(=O)c3ccc(C)c(/C=C/c4cnc(Nc5cc(N6CCNCC6)nc(C)n5)cn4)c3)cc2C(F)(F)F)CC1	Vif-A3G inh inconclusive, Vif-A3F inh 31.6µM (no result: Epigenetic reg)
COc1cccc(C2C=C(c3ccc(Br)s3)Nc3ncnn32)c1OC (configuration not stated)	Vif-A3F inh inconclusive
COc1ccc2c(c1)c1nc3ccccc3nc1n2Cc1ccc(OC)c(OC)c1	Epigenetic reg inconclusive, Vif-A3G inh inconclusive, Vif-A3F inh 25.1µM
Cn1ccnc1/C(=N\NC(=O)c1ccc(O)cc1)c1cccc([N+](=O)[O-])c1	none

Source: PubChem BioAssay
